Our source for the growth values is PubChem BioAssay (NCI).

The panel holds about 83,000 compounds, 20% with a hit somewhere; the sample as a whole holds those more often.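 Testing used 96-well plates and a 48-hour single-concentration exposure. Example: -40 means 40% of the starting cells died.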 Unmarked numbers belong to inactive results. The source made the active and inactive calls. The calls were made as follows: active = growth percent below 10; inactive = the rest.

Test systems include SR leukemia; RPMI-8226 leukemia; OVCAR-8 ovarian; OVCAR-5 ovarian; OVCAR-4 ovarian; SK-OV-3 ovarian; IGROV1 ovarian; OVCAR-3 ovarian; NCI/ADR-RES ovarian; HS 578T breast.
Experiment in all cases: NCI-60 one-dose screen, 48 h (100 = growth as untreated, 0 = no growth, -100 = all killed)
What all share (conditions): 10 µM unless noted

As to `C[C@H](C(=O)N[C@@H](Cc1ccc(-c2ccccc2)cc1)C(=O)NC1CC(C)(C)N(C)C(C)(C)C1)c1ccc(-c2ccccc2)c(F)c1`, the growth in the test on SR leukemia was -40.5% (active); with RPMI-8226 leukemia, -41.6% (active); with OVCAR-8 ovarian, -46.5% (active); in the test with OVCAR-5 ovarian, -70.2% (active); with OVCAR-4 ovarian, -50.7% (active); with SK-OV-3 ovarian, -33.3% (active). Moreover, the growth in the test on IGROV1 ovarian was -26.4% (active); with OVCAR-3 ovarian, -82.9% (active); in the test with NCI/ADR-RES ovarian it was -5.29% (active).

As to `COc1ccc(-c2cnc(SCC(=O)Nc3ccc(-c4nc5ccccc5s4)cc3)n2-c2ccc(OC)cc2)cc1`, the growth is 99.5% in the test on SR leukemia; 113% in the test with RPMI-8226 leukemia; 105% with OVCAR-8 ovarian; 99% in the test on OVCAR-5 ovarian; 111% with OVCAR-4 ovarian; 111% in the test with SK-OV-3 ovarian. The figures for the growth in the test with IGROV1 ovarian, with OVCAR-3 ovarian and in the test on NCI/ADR-RES ovarian were 91.5%, 109% and 107%, respectively.

As to `CCOC(=O)OCC(=O)[C@@]1(O)CC[C@H]2[C@@H]3CCC4=CC(=O)CC[C@]4(C)[C@H]3[C@@H](O)C[C@@]21C`, the growth in the test on SR leukemia is 109%; with RPMI-8226 leukemia it was 64.3%; in the test with OVCAR-8 ovarian, 94.5%; in the test on OVCAR-5 ovarian, 83.2%; in the test with OVCAR-4 ovarian it was 104%; in the test with SK-OV-3 ovarian, 68.4%. The growth in the test with IGROV1 ovarian was 87.5%; in the test with OVCAR-3 ovarian it was 112%; with NCI/ADR-RES ovarian, 91%.

Regarding `CCCCCCCC[Si](OCC)(OCC)OCC`, the growth with SR leukemia was 79.4%; in the test with RPMI-8226 leukemia, 99.2%; in the test with OVCAR-8 ovarian it was 98.9%; in the test with OVCAR-5 ovarian, 104%; with OVCAR-4 ovarian, 103%; with SK-OV-3 ovarian, 105%. Also, the growth in the test on IGROV1 ovarian was 94.6%; with OVCAR-3 ovarian it was 106%; in the test on NCI/ADR-RES ovarian, 108%.

For `CC(=O)N1N=C(c2ccc3c(c2)OCO3)CC1c1c(C)nn(-c2ccccc2)c1N(C)Cc1ccccc1` (stereo unspecified), the growth in the test on SR leukemia was 67%; in the test on RPMI-8226 leukemia, 58.8%; with OVCAR-8 ovarian, 76.7%; in the test on OVCAR-5 ovarian, 97.1%; with OVCAR-4 ovarian, 66.3%; in the test on SK-OV-3 ovarian, 84.2%. Besides, the growth in the test on IGROV1 ovarian is 51.5%; with OVCAR-3 ovarian it was 79.4%; in the test on NCI/ADR-RES ovarian, 63%.

On to `COc1cc(C(=O)/C=C/c2cccc(Nc3ccnc4cc(Cl)ccc34)c2)cc(OC)c1OC`, for which the growth is -18.7% (active) in the test with SR leukemia; -15.9% (active) with RPMI-8226 leukemia; -41% (active) in the test on OVCAR-8 ovarian; -35.8% (active) in the test with OVCAR-5 ovarian; -39.5% (active) in the test with OVCAR-4 ovarian; 20.3% in the test on SK-OV-3 ovarian. For the same compound, the growth in the test with IGROV1 ovarian is -54% (active); in the test on OVCAR-3 ovarian it was -51.4% (active); with NCI/ADR-RES ovarian, 12.2%.

With `CCOc1cc(CCNS(=O)(=O)c2ccc(C)cc2)c(C(C)=O)cc1OCC`, the growth with SR leukemia was 42.6% [100 µM]; with RPMI-8226 leukemia, 40% [100 µM]; in the test with OVCAR-8 ovarian, 76% [100 µM]; in the test on OVCAR-5 ovarian it was 101% [100 µM]; in the test with OVCAR-4 ovarian, 84.6% [100 µM]; with SK-OV-3 ovarian it was 96.7% [100 µM]. In addition, the growth is 93.9% [100 µM] in the test on IGROV1 ovarian, 71.8% [100 µM] with OVCAR-3 ovarian and 66.3% [100 µM] in the test on NCI/ADR-RES ovarian.

In the case of `O=c1[nH]c(N2CCC(Cc3ccccc3)CC2)nc2sc3c(c12)CCCC3`, the growth in the test on SR leukemia is 109%; in the test on RPMI-8226 leukemia, 107%; with OVCAR-8 ovarian, 96.3%; in the test on OVCAR-5 ovarian, 107%; in the test with OVCAR-4 ovarian, 110%; in the test with SK-OV-3 ovarian it was 101%. The results for the growth in the test with IGROV1 ovarian, in the test with OVCAR-3 ovarian and in the test with NCI/ADR-RES ovarian were 106%, 106% and 96.6%, respectively.

Take `Cc1ccc2nc(SCC(=O)Nc3ccc(-c4nc5ccccc5s4)c(Cl)c3)[nH]c2c1`: the growth is 97.2% in the test on SR leukemia; 109% with RPMI-8226 leukemia; 110% in the test on OVCAR-8 ovarian; 108% in the test on OVCAR-5 ovarian; 112% in the test on OVCAR-4 ovarian; 105% in the test on SK-OV-3 ovarian. Further, the growth is 100% with IGROV1 ovarian, 111% in the test with OVCAR-3 ovarian and 107% in the test with NCI/ADR-RES ovarian.

Turning to `O=C(CNC(=O)c1cccc2ccccc12)Nc1ccccc1Oc1ccc(O)cc1`, the growth in the test with SR leukemia is 30.4% [5 µM]; with RPMI-8226 leukemia it was 24.2% [5 µM]; in the test on OVCAR-8 ovarian it was 28.4% [5 µM]; in the test on OVCAR-5 ovarian it was 40.3% [5 µM]; in the test on OVCAR-4 ovarian it was 70.4% [5 µM]; in the test with SK-OV-3 ovarian, 28.9% [5 µM]. Also, the growth was 38% [5 µM] in the test on IGROV1 ovarian, -6.31% [5 µM] (active) in the test with OVCAR-3 ovarian and 23.5% [5 µM] in the test with NCI/ADR-RES ovarian.

`COc1ccc(CNC(=O)c2c(C)n([O-])c3ccc(OC)cc3[n+]2=O)cc1`: the growth with SR leukemia is 90.4%; in the test on RPMI-8226 leukemia it was 94%; in the test with OVCAR-8 ovarian, 87%; with OVCAR-5 ovarian, 103%; in the test on OVCAR-4 ovarian, 105%; in the test with SK-OV-3 ovarian, 126%. Also, the figures for the growth in the test on OVCAR-3 ovarian, in the test on HS 578T breast and with NCI/ADR-RES ovarian were 187%, 108% and 21.3%, respectively.

`Cn1cc(NC(=O)Nc2cc(C(=O)O)n(C)c2)cc1C(=O)O`: the growth was 86.8% with SR leukemia; 125% in the test with RPMI-8226 leukemia; 94.4% in the test with OVCAR-8 ovarian; 107% in the test with OVCAR-5 ovarian; 99.8% with OVCAR-4 ovarian; 112% in the test with SK-OV-3 ovarian. Further, the growth is 102% with OVCAR-3 ovarian, 108% in the test with HS 578T breast and 105% in the test with NCI/ADR-RES ovarian.

Turning to `Nc1ccc(Oc2c(F)c(F)c(Oc3ccc(N)cc3)c(F)c2F)cc1`, the growth in the test on SR leukemia is 96.3%; with RPMI-8226 leukemia, 82.9%; in the test with OVCAR-8 ovarian it was 101%; in the test on OVCAR-5 ovarian, 83.4%; in the test with OVCAR-4 ovarian, 83.8%; in the test with SK-OV-3 ovarian, 105%. Further, the growth is 101% with OVCAR-3 ovarian, 95.4% with HS 578T breast and 94% in the test with NCI/ADR-RES ovarian.

On to `O=C(NCCCl)NCCN1c2nc3ccccc3cc2Sc2cc3ccccc3nc21`, for which the growth with SR leukemia is 35.9%; in the test with RPMI-8226 leukemia, 42%; in the test with OVCAR-8 ovarian it was 56.2%; with OVCAR-5 ovarian it was 82.2%; in the test with OVCAR-4 ovarian it was 49.5%; with SK-OV-3 ovarian, 77.1%. In addition, the growth was 142% in the test with OVCAR-3 ovarian, 58% in the test on HS 578T breast and 57.4% in the test with NCI/ADR-RES ovarian.
